# This is a sample that favours compounds with a hit; in the whole collection about 4.8% have one here.
# hcDAF12 agonist = activators of H. contortus DAF-12 nuclear receptor. 370,000 compounds, 1.4% hits. HEK293 hcDAF-12 lit1-tk-luc reporter, luminescence; 0% DMSO, 100% Δ7-dafachronic acid. activation, % at 6.8 µM;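 active means activation above the mean of all tested compounds plus 3 SD, cut at about 5.5% in these data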;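 further: 100% = response to 3 µM Δ7-dafachronic acid high control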
# hgDAF-12 ag = activates the H. glycines DAF-12 receptor ligand-binding domain. HEK293 GAL4-hgDAF12 UAS-luciferase reporter, agonist luminescence; normalized to butyrate control. activation, % at 6.8 µM. 370,000 compounds, 1.8% hits;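 active means activation above a cutoff set at the mean of all screened compounds plus 3 SD, cut at about 10% in these data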;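 further: 0% = DMSO wells and 100% = sodium butyrate wells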
# DAX1 inh-1 = inhibits human nuclear receptor DAX1; P51843; HEK293 Gal4-DAX1 luciferase reporter, luminescence; inhibition, % at 6.75 µM; 340,000 compounds, 0.99% hits;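 active means inhibition above the mean over all tested compounds plus 3 SD, cut at about 4.2% in these data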;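 further: 0% = DAX1-transfected cells with DMSO and 100% = empty-vector control cells with DMSO; inhibition shows as a rise in luminescence from relieved DAX1 repression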
# Target sequence (P51843 207-470 limits assumed): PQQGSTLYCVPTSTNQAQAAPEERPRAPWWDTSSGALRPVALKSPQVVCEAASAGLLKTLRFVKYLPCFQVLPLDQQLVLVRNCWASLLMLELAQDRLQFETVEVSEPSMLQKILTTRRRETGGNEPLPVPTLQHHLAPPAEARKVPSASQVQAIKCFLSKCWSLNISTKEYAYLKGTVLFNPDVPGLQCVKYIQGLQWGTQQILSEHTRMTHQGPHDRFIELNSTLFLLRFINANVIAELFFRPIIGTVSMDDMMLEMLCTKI
# DAX1 inh-2 = DAX1 (NR0B1) inhibition, primary screen; 370,000 compounds, 1.1% hits; inhibition, % at 6.8 µM; AID 652010; HEK293T StAR-luciferase reporter, SF-1/DAX-1 repression relief;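 active means inhibition above the mean over all tested compounds plus 3 SD, cut at about 3.6% in these data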;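 further: 0% = DAX-1 cells with DMSO and 100% = cells lacking DAX-1 with DMSO; higher inhibition means more luminescence from relief of DAX-1 repression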
# SMARCA2 activ = activators of SMARCA2 function | MG213 cells, MMTV-luciferase reporter, dexamethasone, overnight | 370,000 compounds, 1% hits | activation, % at 9.1 µM; in the data active means activation above about 7.8%;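 further: 0% = vehicle wells and 100% = reference activator wells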
# ssDAF-12 act = activates DAF-12 receptor from parasite S. stercoralis. 370,000 compounds, 1% hits. HEK293 ssDAF-12/GRIP1 lit1-tk-luc reporter, luminescence; % of 3 µM dafachronic acid response. AID 652126. activation, % at 6.8 µM;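 active means activation above the mean over all tested compounds plus 3 SD, cut at about 0.9% in these data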;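 further: 0% = DMSO-only wells and 100% = 3 µM delta7-dafachronic acid wells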
# hgDAF12 conf = hgDAF-12 agonism, confirmation assay. shares compounds with hgDAF-12 ag. HEK293 GAL4-hgDAF12 luciferase reporter, agonist mode; percent of butyrate response. activation, % at 6.8 µM. 3,300 compounds, 80% hits;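 active means mean activation over triplicate wells above the hit cutoff derived from the earlier primary screen, cut at about 11% in these data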;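 further: 0% = DMSO low control and 100% = 2 mM sodium butyrate high control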
# LXR ag 2 = activates human LXR-beta, counter-screen for DAF-12 agonists | shares compounds with hgDAF-12 ag | HEK293 Gal4-LXR luciferase reporter, 24 h | activation, % at 6.8 µM | 3,300 tested, under 10 active | AID 743051;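 active means mean activation of the triplicate above a set limit carried over from the primary screen, none filed active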
# Target sequence (P55055 whole entry, looked up, the tested form may be a part): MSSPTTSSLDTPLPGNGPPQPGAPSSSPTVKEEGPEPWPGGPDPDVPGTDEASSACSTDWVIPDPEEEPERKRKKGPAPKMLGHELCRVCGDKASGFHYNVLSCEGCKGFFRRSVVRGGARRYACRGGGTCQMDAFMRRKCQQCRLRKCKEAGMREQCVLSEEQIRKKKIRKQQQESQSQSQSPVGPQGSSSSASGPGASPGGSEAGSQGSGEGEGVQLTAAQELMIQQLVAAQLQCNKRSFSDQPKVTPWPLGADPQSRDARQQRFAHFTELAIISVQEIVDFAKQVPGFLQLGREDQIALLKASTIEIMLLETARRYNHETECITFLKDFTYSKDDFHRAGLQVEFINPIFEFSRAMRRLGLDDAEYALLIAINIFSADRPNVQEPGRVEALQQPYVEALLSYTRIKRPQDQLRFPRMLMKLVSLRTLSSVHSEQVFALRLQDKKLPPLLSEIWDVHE
# An asterisk follows results filed as active; · = not tested or not shown.
SMILES,hcDAF12 agonist,hgDAF-12 ag,DAX1 inh-1,DAX1 inh-2,SMARCA2 activ,ssDAF-12 act,hgDAF12 conf,LXR ag 2
COc1ccc(-c2ccc(C(=O)Nc3cccc(F)c3)c3occc23)c(C)c1,4.1,14.2*,·,3.7*,-0.7,-0.4,6.3,0.7
CC1=Nc2ccccc2N=C(NC(=O)c2ccccc2)C1c1ccc(Cl)cc1 (stereo unspecified),-0.3,18.3*,0.5,1.6,-4.1,-0.3,-2.7,0.0
COc1ccc(-c2noc(COc3ccc4c(c3)OCO4)n2)cc1,-0.1,-0.1,-1.1,1.6,-2.6,-0.9,·,·
COc1ccc(-c2cc(=O)c3cc(C)ccc3[nH]2)cc1,5.7*,15.7*,-0.5,2.7,4.0,0.7,16.0*,0.8
C=CCN1C(=O)[C@@H](CC(=O)NCC2CCCCC2)[C@]2(C(=O)OCC)CCCCC/C=C/12,-0.6,0.3,·,0.1,-2.8,-0.2,·,·
COc1ccccc1OCCCC(=O)Nc1nccs1,2.2,14.3*,2.8,4.5*,2.2,0.4,10.8*,0.4
C[C@@H]1COc2cc(Br)ccc2S(=O)(=O)N1Cc1cn(CCC2OCCO2)nn1,-1.8,-1.2,·,-0.7,-1.9,-0.9,·,·
COc1cccc(CCNS(=O)(=O)c2c(C)n[nH]c2C)c1,-0.4,1.2,·,0.4,2.5,-1.2,·,·
COc1cc(-n2c(C)nc3cc(C(=O)N4CC(C)CC(C)C4)ccc32)cc(OC)c1OC (stereo unspecified),-3.3,-1.8,·,0.3,-5.9,-1.6,·,·
CC1Cc2cc(C(=O)O)ccc2O1 (stereo unspecified),-0.3,0.9,1.7,0.4,-0.6,-0.9,·,·
CCOc1ccc(CCNC(=O)c2ccccn2)cc1OCC,-1.4,-1.1,·,·,·,-1.7,·,·
CC(O)c1nc2cc([N+](=O)[O-])ccc2n1Cc1ccccc1 (stereo unspecified),-1.5,-1.2,-0.9,-0.2,-3.7,-1.4,·,·
COc1ccc(-c2ccc3c(n2)CCCN3S(=O)(=O)c2ccc(C#N)cc2)cc1,0.8,2.9,·,-0.5,-5.5,-0.2,·,·
O=C(OCCN1CCN(C2CN(Cc3cn(Cc4ccccc4C(F)(F)F)nn3)S(=O)(=O)C2)CC1)c1cc2ccccc2o1 (stereo unspecified),0.0,3.0,·,-0.8,1.6,-1.0,·,·
COC(=O)c1ccc(Cn2ccc3ccc(-c4ccc5ccn(Cc6ccc(OC)cc6)c5c4)cc32)cc1,3.3,0.9,·,0.0,-1.2,-0.4,·,·
Cc1cc(-c2nc3cccnc3s2)ccc1NS(=O)(=O)c1cccs1,6.5*,13.6*,0.7,4.4*,5.1,0.8,12.8*,0.5
Cc1cc(C(=O)COC(=O)c2ccc(O)cc2)c(C)n1Cc1ccco1,6.0*,13.4*,1.4,4.2*,1.7,0.2,15.9*,0.5
Cc1c(C(=O)NN)sc(=S)n1C,0.2,0.8,1.5,0.1,-4.0,-1.6,·,·
Cc1cc(C(=O)CN2C(=O)c3cccc(N)c3C2=O)c(C)n1Cc1cccs1,6.0*,15.0*,1.7,4.1*,7.0,1.0*,14.8*,1.0
O=C(O)/C=C/C(=O)Nc1cccc2cccnc12,-1.2,-2.6,0.9,-0.4,-3.9,-1.0,·,·
COc1ccc(NC(=O)C(c2ccc(OC)cc2)n2c(=O)c(-c3cc4ccccc4[nH]3)nc3ccccc32)cc1 (stereo unspecified),2.9,-1.3,·,-0.8,-1.1,0.2,·,·
Cc1ccccc1Cn1cc(CN2[C@H](Cc3ccccc3)COc3cc(Br)ccc3S2(=O)=O)nn1,-0.4,0.1,·,0.2,-3.5,-0.8,·,·
COc1cc(OC)c(OC)cc1/C=C1\SC(N2CCCCC2)=NC1=O,-1.8,-3.8,-1.8,0.0,0.0,-0.8,·,·
Cc1cccc(/C=C/c2nc3ccccc3c(=O)[nH]2)c1,3.6,18.4*,-0.5,3.7*,1.6,-0.5,21.0*,0.8
CN(c1ccc(NC(=O)Cc2cn(C)c3ccccc23)cc1)c1ccccn1,-1.0,1.0,·,-0.9,-0.9,-1.0,·,·
SMILES,hcDAF12 agonist,hgDAF-12 ag,DAX1 inh-1,DAX1 inh-2,SMARCA2 activ,ssDAF-12 act,hgDAF12 conf,LXR ag 2
COc1cc(C=O)ccc1OCc1cccc(Br)c1,0.2,13.6*,1.5,0.3,0.4,-1.0,9.7,0.3
COc1ccc(C2CC(=O)C(c3ccccc3OC)=CN2Cc2ccccc2)cc1 (stereo unspecified),-2.6,3.3,·,-1.8,-2.5,-1.2,·,·
O=C(Nc1ccn(Cc2ccccc2)n1)c1ccc2c(c1)OCO2,0.5,15.7*,2.5,0.8,1.4,-1.6,9.1,0.4
O=C(Nc1nc2c(s1)CN(Cc1ccccc1)CC2)C1CCCC1,-1.4,2.9,-0.3,0.1,-2.1,-0.4,·,·
CC(C)N1CCC(=NNC(=O)c2ccccc2[N+](=O)[O-])CC1,-0.8,0.0,0.5,0.4,-0.8,-0.7,·,·
NC(=O)c1ccccc1NC(=O)/C=C/C(=O)O,0.2,8.8,2.4,0.0,-0.8,-0.6,·,·
C[C@@H]1ON(C)[C@H]2C[C@H]3c4[nH]c5c(-c6ccccc6F)cccc5c4CCN3C[C@@H]12,-2.0,1.9,·,-1.3,-6.4,-0.9,·,·
CN(C)/C=N/C(=S)Nc1ccc(Cl)cc1,0.8,13.9*,1.8,0.9,2.3,-0.9,10.9*,0.3
CCOc1ccc(C(=O)Nc2cc(C)on2)cc1,2.5,14.2*,0.3,2.3,2.5,-0.7,14.5*,0.7
COC(=O)c1cn(-c2ccc(-c3noc4c3C(=O)N(CC(=O)N3CCOCC3)CC4)cc2)nn1,1.5,0.4,·,0.2,2.8,-1.6,·,·
Cc1nc2sc(-c3ccccc3)nn2c(=O)c1Br,4.1,16.5*,0.5,3.4,1.2,-0.6,17.1*,0.8
CC1(C(=O)OCC(=O)c2c[nH]c3ccccc23)CC1(Cl)Cl (stereo unspecified),5.4,14.2*,1.5,1.6,7.7,1.6*,15.2*,0.5
COC(=O)[C@]12C[C@H](CC(=O)N3CCN(C(=O)c4ccco4)CC3)C(=O)N(Cc3ccc(Cl)cc3Cl)C1=C[C@H](C1CCCC1)O[C@@H]2C,-0.6,-2.4,·,0.9,-2.7,-1.2,·,·
C/C(=C\c1ccccc1)C(=O)Nc1nccs1,3.9,15.6*,2.5,1.2,6.4,0.8,12.4*,0.5
Cc1ccc(NC(=O)C2CCCN(c3nnc(-n4cccc4)s3)C2)c(C)c1 (stereo unspecified),-1.1,3.9,·,-1.8,-4.5,-1.6,·,·
Cc1nn(Cc2c(F)c(F)c(F)c(F)c2F)c(C)c1NC(=O)c1cccc(COc2ccc(Cl)cc2)c1,1.0,15.0*,-1.1,1.2,-0.4,-0.8,6.1,0.3
COc1ccc(/C=N/NC(=O)c2sccc2C)c2ccccc12,3.0,14.6*,6.2*,1.4,6.7,0.1,5.4,0.2
COc1ccccc1Cc1c(-c2cccc(Cl)c2)nc2ccc(C)cn12,2.3,14.9*,·,2.9,2.7,-0.4,4.5,0.2
COc1ccc(-c2noc(C3CCCN(C(=O)NC4CCC(C)CC4)C3)n2)cc1 (stereo unspecified),0.1,14.2*,·,3.6,0.8,-0.9,2.3,0.3
CCOc1ccc(-n2c(SCC(=O)Nc3cccc4ccccc34)nnc2-c2cccs2)cc1,-0.3,2.3,·,-2.9,-5.5,-1.1,·,·
N#Cc1ccc(Nc2nc(-c3ccccc3)cs2)cc1,3.6,18.3*,·,-0.6,2.4,0.7,15.9*,0.7

# Screening results: PubChem BioAssay, The Scripps Research Institute Molecular Screening Center
